KB-3-1 tox – kills parental KB-3-1 adenocarcinoma cells; KB-3-1 viability, CellTiter-Glo ATP luminescence, 72 h; Potency, µM (doses to about 46.1 µM), actives largely listed as cytotoxic; actives 1.4% (n = 400,000); also: % is scaled to controls: 0 for no effect and ±100 for the full control effect; nearly all actives have a fitted effect of over 60% in size
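KB-3-1 parental drug-naive adenocarcinoma cells in DMEM/10% FBS, incubated 72 h at 37 C with pin-transferred compounds across a concentration series. Viability by CellTiter-Glo luminescence; concentration-response curves fitted after normalization.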
SW480 rerep – induces DNA re-replication in SW480 colon adenocarcinoma cells | SW480 DNA re-replication, Hoechst DNA content imaging, 48 h | Potency, µM (highest dose often 46.1 µM), without a hit: at the top dose re-replication activation, hits mostly activators | actives 1.8% (n = 340,000) | AID 624297; also: % of control where 0% means no effect; nearly all actives have a fitted effect of over 55% in size
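Readout is total intensity of Hoechst-stained nuclei, excited at 405 nm and collected at 500-530 nm. Compound treatment lasted 48 hr at 37 C in 5% CO2 before staining.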
HT1080NT lethal – kills 2HG-producing HT-1080-NT fibrosarcoma cells | actives 1.6% (n = 360,000) | Potency, µM (series often up to 46.1 µM), inactives show top-dose activity, negative = less viability, actives largely listed as cytotoxic | HT-1080-NT fibrosarcoma viability, CellTiter-Glo ATP luminescence, 48 h | AID 686970;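 also: NT is the 2HG producing partner of a matched IDH1 knockdown line; 0% = DMSO-treated cells and -100% = media-only wells without cells; nearly all actives have a fitted effect of over 55% in size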
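HT-1080-NT fibrosarcoma cells (2HG-overproducing), 750 cells/well in RPMI with 5% FBS, dosed after 2 h and incubated 48 h at 37C. CellTiter-Glo luminescence normalized to DMSO and no-cell wells; concentration-response curves fitted and classed.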
MCF10A rerep – DNA re-replication induction in MCF 10a cells; MCF 10A DNA re-replication, Hoechst nuclear intensity, 48 h; Potency, µM (titrated, usually from 46.1 µM), for the others: top-dose activity, positive = re-replication, hits mostly activators; actives 2.9% (n = 350,000); also: % of control where 0% means no effect; nearly all actives have a fitted effect of over 50% in size
KB-V1 cytotox – kills drug-selected multidrug resistant KB-V1 cells; Potency, µM (doses to about 46.1 µM), hits mostly cytotoxic; actives 3.4% (n = 400,000); AID 1347076; KB-V1 MDR cells viability, CellTiter-Glo, 72 h; also: % is scaled to controls: 0 for no effect and ±100 for the full control effect; nearly all actives have a fitted effect of over 60% in size
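KB-V1, DMEM (no phenol red) + 10% FBS; cpd pin-transferred, titration series; 72 h, 37 degrees C; CellTiter-Glo, luminescence. Data normalized, curve-fit.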
HT1080 IDH1KD tx – toxicity to HT-1080 IDH1 knockdown cells (counter line) | HT-1080 IDH1 knockdown viability, ATP luminescence, 48 h | Potency, µM (doses to about 46.1 µM), inactives show top-dose activity, negative = toxicity, most hits filed as cytotoxic | actives 2% (n = 360,000) | AID 686971;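 also: 0% = DMSO wells and -100% = cell-free medium wells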
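CellTiter-Glo luminescence after 48 h compound exposure at 37 degrees C of IDH1-knockdown HT-1080 cells in 5% FBS RPMI. %Activity scaled between DMSO wells and cell-free media wells, with curves fitted and assigned curve classes.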
* hit, by the source's call; i = inactive; ? = inconclusive; . = no result given. An excerpt weighted towards active compounds, which were near 8% of everything screened. Calls follow the shape of the dose curve; as a rule, active = well fitted curve in the direction sought with a large enough effect; inconclusive = small, poorly fitted or top-dose-only effect, or another doubt; inactive = no such curve, though single readings can be large; an effect the other way counts as inactive or inconclusive. Potency is read from the fitted curve at half-maximal effect.

SMILES	KB-3-1 tox	SW480 rerep	HT1080NT lethal	MCF10A rerep	KB-V1 cytotox	HT1080 IDH1KD tx
Cc1cccc(C)c1OCC(=O)Nc1oc(-c2ccccc2)c(-c2ccccc2)c1C#N	?	-70%	?	?	16µM*	-20%
Cc1onc(-c2c(F)cccc2Cl)c1C(=O)Nc1cc(S(=O)(=O)N2CCCCC2)ccc1O	?	9%	?	?	23µM*	-14%
COC(=O)c1cc2occc2n1Cc1ccc(Cl)cc1	i	?	7%	16µM*	i	0%
Cc1ccc(S(=O)(=O)N(C(=O)c2ccncc2)c2ccc3oc4c(c3c2)CCCC4)cc1[N+](=O)[O-]	i	14%	1%	15µM*	?	1%
CCc1nnc(NC(=O)c2cc(=O)c3cc(C)ccc3o2)s1	?	.	.	.	i	.
CCc1ccc(Nc2nnc(SCC(=O)N(C)CC(=O)Nc3ccccc3CC)s2)cc1	i	6%	16%	?	?	9%
Cc1ccc(OCCCCn2c(-c3ccc(Cl)cc3)nc3ccccc3c2=O)cc1	i	.	.	.	i	.
Cc1ccccc1Cn1c(CN2CCC(C(=O)NCCc3ccccc3)CC2)cc2ccccc21	i	.	.	.	i	.
CC(=O)Nc1cc2c3c(cccc3c1)-c1ccccc1-2	i	16µM*	-14%	2.3µM*	i	-27%
O=c1[nH]c(CCl)nc2cc(-c3ccc(F)cc3)sc12	?	?	15µM*	?	?	7.3µM*
CCOC(=O)c1c(-c2ccccc2)csc1NC(=O)/C(C#N)=C\c1ccc(O)c(OC)c1	i	?	-10%	2.3µM*	i	-18%
CN(C)c1ccc(CNC(=O)CN2C(=O)c3cccnc3Oc3ccc(Cl)cc32)cc1	i	.	.	.	i	.
CN(C)CCNC(=O)c1ccc(COc2ccc(Cl)cc2Cl)cc1	?	?	10µM*	?	18µM*	?
COc1ccccc1-n1c(=S)sc2c(=O)n(Cc3ccco3)c(SC)nc21	i	7%	-5%	8%	15µM*	-1%
COc1ccc(/C=N/Nc2nc3ccccc3[nH]2)cc1OC	i	-9%	-16%	-3%	?	-23%
Cn1c(/C(C#N)=C/c2ccc(O)cc2)nc2ccccc21	i	-8%	5%	-1%	i	3%
COc1ccc(/C=C2\N=C(c3ccccc3Cl)NC2=O)cc1	?	10µM*	-23%	13µM*	?	15µM*
Cc1nn(-c2ccccc2)c(C)c1/C=C/C(=O)OCC(=O)N(C)C1CCS(=O)(=O)C1 (stereo not drawn)	i	-5%	17%	6%	i	18%
CC(=O)c1cccc(NC(=O)c2ccc3c(c2)CCCC3)c1	i	-6%	-2%	-38%	?	-2%
O=C(c1nc2ccccc2[nH]1)c1ccccc1[N+](=O)[O-]	?	-2%	-1%	0%	i	2%
COc1ccc(NC(=O)CNS(=O)(=O)c2ccc(Cl)cc2)cc1OC	i	18µM*	0%	-12%	?	-4%
COc1ccc(OC)c(NC(=O)C2CCN(c3cc(-c4ccccc4)nc4ncnn34)CC2)c1	i	0%	0%	22%	15µM*	-7%
CCOC(=O)c1cnc(Nc2nc3ccccc3o2)nc1CN1CCN(C)CC1	?	?	?	?	13µM*	15µM*
S=C(Nc1ccc(Cl)cc1)NC1CC2CCCC(C1)N2C1CCCC1 (stereo not drawn)	i	23µM*	?	?	i	?
CCCc1nc2sc(C(=O)OCC)c(N)c2c2c1COC(C)(C)C2	i	23%	-6%	3.3µM*	i	-18%
CCOc1ccc(OCC(=O)Nc2nnc3n2CCS3)cc1	i	.	.	.	i	.
